# From the supplement of paper PMC8728848
# The full list was thinned out, with the strongest signals kept by preference.
# B1: CaSRK1 (Capsicum annuum) (protein)
# chain: MALCKIFPFAFILLSCSCYLISGQRFDYPTANLSTTWINSVSAPHSIDYTDGSRIRAILLRGTFGPRYACGFYCNGNCESYLFAIFIVQTNSASQITSPAIGFPQVVWSANRNNPVKINSTLQLTAEGDLVLRDADGTLAWSTNTAGKSVAGLSLTDEGNLALFDSKNATVWQSFDHPTDALVPGQKLVPGMKLTASVSRTNWTAGGLFALSAIDNGLVAFVESNPPQKYFEASVGGSNTSGGSNYVKYLNGSLTLFTHSADTTELILISITPASSAQYMKLESNGHLKVYEWTSRGWREVDDLLTGFRGECNYPTVCGRYGICTMGQCSCPTSSSSRTYFRPIDVRRPSLGCSEVTKLTCQNTKKHSPLEVEDVDYFAFKAGISDTDLNTCKRACLEKCSCKAAFFRSGLNSSRTRGDCYLPTEIFSIMNNEKDRTRYDSVAFIKVQV
# Key:
# Assay in all cases: glycan array binding signal (z-score within array); higher = stronger binding
# Conditions in all cases: glycan notation: IUPAC condensed, linker removed
# [1] = target: Fuc(a1-2)Gal(b1-3)[Fuc(a1-4)]GlcNAc
# In short: (§1)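 Glycan array data were curated from 3228 arrays in the Consortium for Functional Glycomics database and kept only where the protein sequence was available. Glycan names were converted to IUPAC-condensed notation, and columns mapping to the same glycan were averaged. The binding signal is a within-array Z-score, averaged across arrays of the same protein sequence at different concentrations or buffers and across linkers. Negative Z-scores can be read as non-binding.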
# [2] = target: Fuc(a1-2)Gal6S(b1-3)GlcNAc6S
# In short: as §1
# [3] = target: Fuc(a1-2)[Gal(a1-3)]Gal(b1-3)GlcNAc
# In short: as §1
# [4] = target: Fuc(a1-2)[Gal(a1-3)]Gal(b1-3)GlcNAc(b1-2)Man(a1-3)[Fuc(a1-2)[Gal(a1-3)]Gal(b1-3)GlcNAc(b1-2)Man(a1-6)]Man(b1-4)GlcNAc(b1-4)GlcNAc
# In short: as §1
# [5] = target: Fuc(a1-3)[Gal(b1-4)]Glc6S
# In short: as §1
# [6] = target: Fuc(a1-3)[Gal(b1-4)]GlcNAc(b1-3)Gal(b1-4)[Fuc(a1-3)]GlcNAc
# In short: as §1
# [7] = target: Fuc(a1-3)[Gal(b1-4)]GlcNAc6S
# In short: as §1
# [8] = target: Gal(a1-3)Fuc(a1-2)Gal(b1-4)GlcNAc(b1-3)[Gal(a1-3)Fuc(a1-2)Gal(b1-4)GlcNAc(b1-6)]GalNAc
# In short: as §1
# Gal(a1-3)Gal(b1-3)GlcNAc = target: Gal(a1-3)Gal(b1-3)GlcNAc
# In short: as §1
# Gal(b1-3)GalNAc = target: Gal(b1-3)GalNAc
# In short: as §1
# [9] = target: Gal(b1-3)GalNAc(a1-3)[Fuc(a1-2)]Gal(b1-4)Glc
# In short: as §1
# Gal(b1-3)GlcNAc(b1-2)Man = target: Gal(b1-3)GlcNAc(b1-2)Man
# In short: as §1
# [10] = target: Gal(b1-3)[Fuc(a1-4)]GlcNAc(b1-2)Man(a1-3)[Gal(b1-3)[Fuc(a1-4)]GlcNAc(b1-2)Man(a1-6)]Man(b1-4)GlcNAc(b1-4)[Fuc(a1-6)]GlcNAc
# In short: as §1
# [11] = target: Gal(b1-3)[Neu5Ac(a2-6)]GalNAc
# In short: as §1
# Gal(b1-4)Glc6S = target: Gal(b1-4)Glc6S
# In short: as §1
# [12] = target: Gal(b1-4)GlcNAc(b1-3)Gal(b1-4)GlcNAc(b1-2)[Gal(b1-4)GlcNAc(b1-3)Gal(b1-4)GlcNAc(b1-6)]Man(a1-6)[Gal(b1-4)GlcNAc(b1-3)Gal(b1-4)GlcNAc(b1-2)Man(a1-3)]Man(b1-4)GlcNAc(b1-4)GlcNAc
# In short: as §1
# [13] = target: Gal(b1-4)GlcNAc(b1-3)Gal(b1-4)GlcNAc(b1-3)Gal(b1-4)GlcNAc(b1-3)Gal(b1-4)GlcNAc(b1-2)Man(a1-3)[Gal(b1-4)GlcNAc(b1-3)Gal(b1-4)GlcNAc(b1-3)Gal(b1-4)GlcNAc(b1-3)Gal(b1-4)GlcNAc(b1-2)Man(a1-6)]Man(b1-4)GlcNAc(b1-4)[Fuc(a1-6)]GlcNAc
# In short: as §1
# [14] = target: Gal(b1-4)GlcNAc(b1-3)Gal(b1-4)GlcNAc(b1-3)GalNAc
# In short: as §1
# [15] = target: Gal(b1-4)GlcNAc(b1-6)Gal(b1-4)GlcNAc
# In short: as §1
# [16] = target: Gal3S(b1-3)[Fuc(a1-4)]GlcNAc
# In short: as §1
# Gal3S6S(b1-4)GlcNAc6S = target: Gal3S6S(b1-4)GlcNAc6S
# In short: as §1
# Gal6P(b1-4)GlcNAc = target: Gal6P(b1-4)GlcNAc
# In short: as §1
# Gal6S(b1-4)Glc6S = target: Gal6S(b1-4)Glc6S
# In short: as §1
# GalNAc(b1-4)GlcNAc6S = target: GalNAc(b1-4)GlcNAc6S
# In short: as §1
# [17] = target: Glc(a1-4)Glc(a1-4)Glc(a1-4)Glc
# In short: as §1
# [18] = target: GlcNAc(b1-2)Gal(b1-3)GalNAc
# In short: as §1
# [19] = target: GlcNAc(b1-2)Man(a1-3)[GlcNAc(b1-2)Man(a1-6)]Man(b1-4)GlcNAc(b1-4)[Fuc(a1-6)]GlcNAc
# In short: as §1
# [20] = target: GlcNAc(b1-2)[GlcNAc(b1-6)]Man(a1-6)[GlcNAc(b1-2)Man(a1-3)]Man(b1-4)GlcNAc(b1-4)GlcNAc
# In short: as §1
# [21] = target: GlcNAc(b1-3)Gal(b1-4)GlcNAc(b1-3)Gal(b1-4)GlcNAc(b1-3)GalNAc
# In short: as §1
# [22] = target: GlcNAc(b1-3)[GlcNAc(b1-4)][GlcNAc(b1-6)]GlcNAc
# In short: as §1
binder,measurement,setting,value
B1,glycan array binding signal (z-score),[1],-0.523
same,glycan array binding signal (z-score),[2],2.31
same,glycan array binding signal (z-score),[3],2.37
same,glycan array binding signal (z-score),[4],-0.546
same,glycan array binding signal (z-score),[5],-0.056
same,glycan array binding signal (z-score),[6],0.387
same,glycan array binding signal (z-score),[7],0.606
same,glycan array binding signal (z-score),[8],3.39
same,glycan array binding signal (z-score),Gal(a1-3)Gal(b1-3)GlcNAc,3.11
same,glycan array binding signal (z-score),Gal(b1-3)GalNAc,-0.395
same,glycan array binding signal (z-score),[9],0.178
same,glycan array binding signal (z-score),Gal(b1-3)GlcNAc(b1-2)Man,5.29
same,glycan array binding signal (z-score),[10],-0.295
same,glycan array binding signal (z-score),[11],-0.368
same,glycan array binding signal (z-score),Gal(b1-4)Glc6S,-0.386
same,glycan array binding signal (z-score),[12],3.63
same,glycan array binding signal (z-score),[13],0.677
same,glycan array binding signal (z-score),[14],2.85
same,glycan array binding signal (z-score),[15],0.04
same,glycan array binding signal (z-score),[16],-0.07
same,glycan array binding signal (z-score),Gal3S6S(b1-4)GlcNAc6S,2.4
same,glycan array binding signal (z-score),Gal6P(b1-4)GlcNAc,-0.342
same,glycan array binding signal (z-score),Gal6S(b1-4)Glc6S,0.802
same,glycan array binding signal (z-score),GalNAc(b1-4)GlcNAc6S,0.352
same,glycan array binding signal (z-score),[17],0.933
same,glycan array binding signal (z-score),[18],-0.097
same,glycan array binding signal (z-score),[19],-0.143
same,glycan array binding signal (z-score),[20],-0.46
same,glycan array binding signal (z-score),[21],-0.477
same,glycan array binding signal (z-score),[22],-0.34
